The target of experiment [1] is Retinoic acid receptor RXR-alpha (Homo sapiens) (UniProt P19793). In words: qHTS assay to identify small molecule agonists of the RXR signaling pathway (AID 1159527; calls by dose curve; also: nearly all actives have a fitted effect of over 35% in size; also: potency is read from the fitted curve at half-maximal effect). A digest of the protocol: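 Read-out: beta-lactamase FRET ratio (405 nm excitation, 460 and 530 nm emission) after 2 hr substrate loading at room temperature. Cells were RXR-alpha-UAS-bla HEK 293T treated with compounds for 16 hr in 2% charcoal-stripped FBS medium.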
(In general: Quantitative high-throughput screening tests each substance at several concentrations.)

Experiment [2] is described as follows: qHTS assay to identify small molecule agonists of the RXR signaling pathway - cell viability counter screen (AID 1159529). Also: series mostly up to about 77 µM; nearly all actives have a fitted effect of over 50% in size. A digest of the protocol: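 HEK 293T RXRa-bla cells, 2% CS-FBS; 5 h settle; cpd 16 h 37 C, 5% CO2; CellTiter-Glo 30 min RT, luminescence. Tetraoctyl ammonium bromide as positive control.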
The nature of experiment [3]: qHTS assay to identify small molecule antagonists of the retinoid acid receptor (RAR) signaling pathway - cell viability counter screen (AID 1159551). Also: nearly all actives have a fitted effect of over 35% in size. In a few lines:
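Luminescent ATP quantitation (CellTiter-Glo) gave cell viability in C3RL4 cells exposed to test chemicals for 6 h at 37 C alongside 1 uM final retinol.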

Experiment [4] is described as follows: qHTS assay to identify small molecule antagonists of the retinoic acid receptor (RAR) signaling pathway (AID 1159552; also: nearly all actives have a fitted effect of over 50% in size). In a few lines: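 Cells of the C3RL4 line were seeded, incubated overnight, then dosed with compounds in DMSO followed immediately by retinol (1 uM final). Six hours later luciferase detection reagent went in; signal was measured after 30 min at RT.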

A short description of experiment [5]: qHTS assay to identify small molecule agonists of the retinoic acid receptor (RAR) signaling pathway (AID 1159553). A digest of the protocol: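 Luminescence from a RARE-driven luciferase reporter in C3RL4 cells served as the read-out, measured after 30 min with detection reagent at room temperature. Compounds in DMSO were applied for 6 hr at 37 C following overnight seeding.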

Experiment [6] in a line: qHTS assay to identify small molecule antagonists of the estrogen related receptor (ERR) signaling pathway from Tox21 library - cell viability counter screen (AID 1224834). Also: nearly all actives have a fitted effect of over 30% in size. A digest of the protocol:
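Fluorescence from CellTiter-Fluor gives the viability read-out, taken 30 min after reagent addition. Before that, ERR cells seeded 6 h earlier were incubated with compounds for 17.5 h at 37 C.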

For experiment [7], the target named is Luciferin 4-monooxygenase (Photinus pyralis) (UniProt P08659). The experiment is described as follows: qHTS assay to identify small molecule inhibitors of firefly luciferase (AID 1224835). Also: series mostly up to about 120 µM; nearly all actives have a fitted effect of over 25% in size. A digest of the protocol: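 Quantitative HTS format; KM concentrations of both substrates. Purified P. pyralis FLuc activity quantified from luminescence images.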
Experiment [8] in a line: qHTS assay to identify small molecule agonists of the constitutive androstane receptor (CAR) signaling pathway - cell viability counter screen (AID 1224836). Also: series mostly up to about 92 µM; nearly all actives have a fitted effect of over 45% in size. A digest of the protocol:
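HepG2-CYP2B6-hCAR, 2500 cells/well, 4 h pre-incubation; cpd 15 conc + PK11195 0.75 uM final; 23 h, 37 C/5% CO2; CellTiter-Fluor, fluorescence.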

Experiment [9] is described as follows: qHTS assay to identify small molecule antagonists of the constitutive androstane receptor (CAR) signaling pathway - cell viability counter screen (AID 1224837). Also: series mostly up to about 92 µM; nearly all actives have a fitted effect of over 45% in size. A digest of the protocol:
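HepG2-CYP2B6-hCAR cells, 2500/well, 4 hr pre-incubation; compound titration, 15 conc.; CITCO 50 nM final; 23 hr, 37 C/5% CO2; CellTiter-Fluor, fluorescence intensity.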

Experiment [10] can be described thus: qHTS assay to identify small molecule antagonists of the estrogen related receptor signaling pathway with the pleiotropic PPARgamma coactivator (PGC) from Tox21 10K library - cell viability counter screen (AID 1224840; active = well fitted cell-killing curve with a large enough effect in the repeat runs, not every such curve was filed as active; also: nearly all actives have a fitted effect of over 40% in size). In a few lines:
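PGC/ERR cells, 2,000/well; 6 h pre-incubation 37 C/5% CO2; cpd in DMSO via pin tool; 17.5 h 37 C; CellTiter-Fluor, 30 min; fluorescence.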

Experiment [11] concerns the target Nuclear receptor subfamily 1 group I member 3 (Homo sapiens) (UniProt Q14994). In words: qHTS assay to identify small molecule antagonists of the constitutive androstane receptor (CAR) signaling pathway (AID 1224838).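 Also: HepG2 cells stably expressing hCAR with CYP2B6 luciferase reporter stimulated by CITCO; nearly all actives have a fitted effect of over 40% in size.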 A digest of the protocol:
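HepG2-CYP2B6-hCAR cells; 4 h pre-incubation; cpd (15 conc) + CITCO 50 nM final; 24 h, 37 C/5% CO2; ONE-Glo, luminescence.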

Experiment [12] has the same target. In words: qHTS assay to identify small molecule agonists of the constitutive androstane receptor (CAR) signaling pathway (AID 1224839).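 Also: HepG2 cells stably carrying human CAR and a CYP2B6 luciferase reporter; series mostly up to about 92 µM; nearly all actives have a fitted effect of over 15% in size.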 A digest of the protocol:
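HepG2-CYP2B6-hCAR cells, 2500/well, 4 h pre-incubation; compounds 15 conc.; PK11195 0.75 uM final; 24 h, 37 C/5% CO2; ONE-Glo luciferase read.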

A short description of experiment [13]: qHTS assay to identify small molecule antagonists of the estrogen related receptor signaling pathway with the pleiotropic PPARgamma coactivator (PGC) from Tox21 10K library (AID 1224841; call rule not given here; also: series mostly up to about 92 µM; actives are mostly falling curves and most rising ones were filed inactive; nearly all actives have a fitted effect of over 50% in size). In a few lines: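 PGC/ERR cell line, 2,000 cells/well; 6 h pre-incubation 37 C/5% CO2; compounds (DMSO) pinned in; 18 h, 37 C; One-Glo, 30 min RT; luminescence.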
Experiment [14] can be described thus: qHTS assay to identify small molecule agonists of the estrogen related receptor signaling pathway with the pleiotropic PPARgamma coactivator (PGC) from Tox21 10K library (AID 1224842). Also: nearly all actives have a fitted effect of over 15% in size. A digest of the protocol:
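PGC/ERR reporter cells (NTP line) were seeded 2,000 per well, rested 6 h at 37 C/5% CO2, then pin-dosed with compounds in DMSO for 18 h at 37 C; luciferase read by One-Glo luminescence after 30 min at room temperature.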

Experiment [15] can be described thus: qHTS assay to identify small molecule antagonists of the estrogen related receptor (ERR) signaling pathway - cell viability counter screen (AID 1224818).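 Also: series mostly up to about 46 µM; viability measured after 17.5 h of compound exposure.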 In a few lines:
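Multiplexed counter screen to separate cytotoxic compounds from true ERR modulators. ERR cells received DMSO-dissolved compounds after a 6 h pre-incubation, were exposed 17.5 h at 37 C, then assayed with CellTiter-Fluor fluorescence.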

A short description of experiment [16]: qHTS assay to identify small molecule agonists of the estrogen related receptor (ERR) signaling pathway (AID 1224820). A digest of the protocol: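 Quantitative HTS of the LOPAC library used NTP ERR reporter cells treated 18 h at 37 C. Signal is luminescence after One-Glo addition and a 30 min room-temperature incubation.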
The nature of experiment [17]: qHTS assay to identify small molecule antagonists of the estrogen related receptor signaling pathway with the pleiotropic PPARgamma coactivator (PGC) cell viability counter screen (AID 1224822; also: series mostly up to about 46 µM). In a few lines:
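Cells: PGC/ERR, 2,000/well, 1536-well format. Pre-incubation 6 h, 37 C/5% CO2. Compound exposure 17.5 h, 37 C. Detection: CellTiter-Fluor, 30 min, fluorescence.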

A short description of experiment [18]: qHTS assay to identify small molecule agonists of the estrogen related receptor signaling pathway with the pleiotropic PPARgamma coactivator (PGC) (AID 1224823). A digest of the protocol:
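Cell-based luciferase assay in the NTP-supplied PGC/ERR line, 2,000 cells/well; 18 h compound exposure at 37 C, luminescence after One-Glo.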

Records with an inconclusive call do not appear. More than one record can exist for a structure, and the calls need not agree. Activity calls are given as the source filed them. Unless noted, calls follow the shape of the dose curve; as a rule, active = well fitted curve in the direction sought with a large enough effect in the repeat runs; inconclusive = weak or mixed curves; inactive = no such curve, though single readings can be large; an effect the other way counts as inactive or inconclusive.

Retinoic acid receptor RXR-alpha (Homo sapiens), sequence (P19793 whole entry, looked up): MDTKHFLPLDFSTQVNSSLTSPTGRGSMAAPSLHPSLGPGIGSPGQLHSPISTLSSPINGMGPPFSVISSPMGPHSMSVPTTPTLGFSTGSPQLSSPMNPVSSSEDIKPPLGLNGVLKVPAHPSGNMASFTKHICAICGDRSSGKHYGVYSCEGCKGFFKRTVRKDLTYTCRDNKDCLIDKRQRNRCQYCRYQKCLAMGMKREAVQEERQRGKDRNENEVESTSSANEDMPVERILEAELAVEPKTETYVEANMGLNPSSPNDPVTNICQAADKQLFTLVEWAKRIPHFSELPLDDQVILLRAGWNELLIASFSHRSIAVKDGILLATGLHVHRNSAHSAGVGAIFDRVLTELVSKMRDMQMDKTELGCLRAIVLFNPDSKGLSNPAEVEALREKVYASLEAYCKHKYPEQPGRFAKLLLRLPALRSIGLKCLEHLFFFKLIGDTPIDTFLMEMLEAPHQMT
Nuclear receptor subfamily 1 group I member 3 (Homo sapiens), sequence (Q14994 whole entry, looked up): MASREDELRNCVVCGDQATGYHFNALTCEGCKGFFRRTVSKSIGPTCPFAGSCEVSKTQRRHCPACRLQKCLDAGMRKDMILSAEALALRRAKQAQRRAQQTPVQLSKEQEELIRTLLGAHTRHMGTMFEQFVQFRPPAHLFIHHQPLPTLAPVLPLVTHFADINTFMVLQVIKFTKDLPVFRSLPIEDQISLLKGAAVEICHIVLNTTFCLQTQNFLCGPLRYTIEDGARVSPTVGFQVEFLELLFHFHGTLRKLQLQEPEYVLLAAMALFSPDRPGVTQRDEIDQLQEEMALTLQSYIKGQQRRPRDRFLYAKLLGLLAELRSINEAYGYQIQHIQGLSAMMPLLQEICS
Luciferin 4-monooxygenase (Photinus pyralis), sequence (P08659 whole entry, looked up): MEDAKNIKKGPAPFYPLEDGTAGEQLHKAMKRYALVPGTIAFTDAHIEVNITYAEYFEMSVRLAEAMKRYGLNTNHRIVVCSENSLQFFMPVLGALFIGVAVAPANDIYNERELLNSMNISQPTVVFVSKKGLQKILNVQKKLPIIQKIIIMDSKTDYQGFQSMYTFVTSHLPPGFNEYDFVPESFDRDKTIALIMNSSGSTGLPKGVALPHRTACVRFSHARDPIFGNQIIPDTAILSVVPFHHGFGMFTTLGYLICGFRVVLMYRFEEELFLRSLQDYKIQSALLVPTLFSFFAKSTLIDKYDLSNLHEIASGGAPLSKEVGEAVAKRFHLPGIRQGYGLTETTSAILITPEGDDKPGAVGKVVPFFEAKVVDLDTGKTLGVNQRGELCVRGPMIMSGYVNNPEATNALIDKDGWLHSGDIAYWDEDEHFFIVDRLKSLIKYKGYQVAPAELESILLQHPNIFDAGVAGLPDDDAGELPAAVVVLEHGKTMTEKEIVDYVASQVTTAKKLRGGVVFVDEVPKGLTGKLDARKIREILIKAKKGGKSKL

As for `OCCc1ccccc1`, the Potency entry in [1], in experiment [2], in experiment [4], in [6], in experiment [7] and in experiment [8] was “inactive” throughout. Further, the Potency entry in experiment [9] and in [10] was “inactive” in each case. In addition, the molecule was classed as inactive in experiment [3] and in experiment [5].
In the case of `CCCCCCCCCCCCCCCC(=O)O`, the Potency entry in experiment [1], in experiment [2], in [4], in experiment [6], in experiment [7] and in [8] was “inactive” throughout. In addition, the Potency entry in [9], in experiment [11], in experiment [12] and in [10] was “inactive” each time. The call in [3] and in [5] was inactive.
On to `O=C(O)CCC(=O)O`, for which the Potency entry in [1], in [2], in experiment [4], in experiment [6], in experiment [7] and in experiment [8] was “inactive” throughout. For the same molecule, the Potency entry in [9], in [11], in [12], in [10], in [13] and in experiment [14] was “inactive” in each case. The result in experiment [3] and in [5] was inactive.
Turning to `O=S(=O)(O)c1ccc2cc(O)ccc2c1`, the Potency entry in experiment [1], in experiment [2], in experiment [4], in experiment [6], in [7] and in experiment [8] was “inactive” in each case. Moreover, the Potency result in experiment [9], in experiment [11], in [12] and in [10] was “inactive” in each case. In addition, the molecule was called inactive in [3] and in experiment [5].
`CCCCC1C(=O)N(c2ccccc2)N(c2ccccc2)C1=O`: the Potency result in experiment [1], in experiment [2], in [4], in experiment [16], in [18] and in experiment [6] was “inactive” in each case. Besides, the Potency result in experiment [7], in experiment [8], in experiment [9], in [11], in experiment [12] and in experiment [10] was “inactive” in each case. In addition, the Potency result in [13] and in experiment [14] was “inactive” throughout. In addition, the molecule was classed as inactive in experiment [3], in experiment [5], in experiment [15] and in [17].
Take `NC(=O)c1ccccc1O`: the Potency entry in experiment [1], in experiment [2], in experiment [4], in experiment [6], in experiment [7] and in [8] was “inactive” throughout. The Potency entry in experiment [9] and in [10] was “inactive” each time. The result in experiment [3] and in experiment [5] was inactive.
As for `O=C(O)C(=O)O`, the Potency result in experiment [1], in experiment [2], in experiment [4], in experiment [6], in experiment [7] and in [8] was “inactive” each time. The Potency entry in [9] and in [10] was “inactive” in each case. Besides, the outcome in experiment [3] and in experiment [5] was inactive.
Regarding `O=c1cc[nH]c(=S)[nH]1`, the Potency in experiment [1] is 493 nM (active) and inactive. In addition, the Potency entry in experiment [2], in experiment [4], in experiment [6], in experiment [7], in experiment [8] and in [9] was “inactive” in each case. Moreover, the Potency result in experiment [11], in [12], in experiment [10], in experiment [13] and in experiment [14] was “inactive” in each case. The outcome in [3] and in experiment [5] was inactive.
